# Compound activity from PubChem BioAssay.
# Compounds with a hit are over-represented: about 3.8% of the library has one in this group of screens.
# VDR inhibitor – vitamin D3 receptor (human) inhibition. Potency, µM, most hits filed as inhibitors. actives 0.93% (n = 400,000). AID 504847. P11473. VDR-SRC2-3 peptide fluorescence polarization, 2 h
# Target sequence (P11473 whole entry, looked up): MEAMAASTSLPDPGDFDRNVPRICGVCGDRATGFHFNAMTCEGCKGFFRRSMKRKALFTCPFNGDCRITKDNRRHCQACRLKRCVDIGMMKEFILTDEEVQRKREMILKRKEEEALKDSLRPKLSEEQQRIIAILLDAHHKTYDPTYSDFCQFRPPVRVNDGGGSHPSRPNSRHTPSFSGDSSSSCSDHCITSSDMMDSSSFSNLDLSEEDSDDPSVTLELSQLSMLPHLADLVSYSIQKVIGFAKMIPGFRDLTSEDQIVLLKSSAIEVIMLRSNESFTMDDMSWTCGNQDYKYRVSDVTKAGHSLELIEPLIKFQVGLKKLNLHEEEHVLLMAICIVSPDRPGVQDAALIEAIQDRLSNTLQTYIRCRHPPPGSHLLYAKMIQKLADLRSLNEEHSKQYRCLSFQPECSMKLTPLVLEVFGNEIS
#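 Fluorescence polarization assay of small-molecule disruption of VDR binding to coregulator peptide SRC2-3. Compounds and controls pin-transferred, then read after 2 h incubation at ambient room temperature.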
# hERG WT inh – inhibitors of human wildtype KCNH2 potassium channel | activity change, % at 1.84 µM | actives 0.37% (n = 340,000) | Q12809 | U2OS, BacMam KCNH2, thallium flux FluxOr; hits give low values;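 active means maximum activity change below -70%; inconclusive means maximum activity change between -70% and -50%; inactive means maximum activity change above -50%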
#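 U2OS cells transduced with wild-type KCNH2 virus are loaded with FluxOr dye for 45 min, and thallium flux is measured in kinetic reads before and after stimulation buffer. Rate constants are normalized to DMSO controls.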
# KCNH2 3.1 block – blocks the human KCNH2 3.1 channel isoform. U2OS KCNH2 3.1, thallium flux FluxOr; hits give low values. activity change, % (tested at about 1.8 µM). actives 0.95% (n = 340,000);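 active means maximum activity change below -70%; inconclusive means maximum activity change from -70% to -50%; inactive means maximum activity change above -50%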;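 further: thallium influx rate constant from kinetic fluorescence after stimulation buffer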
#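 Measured as rate of thallium-driven FluxOr signal in transduced U2OS cells carrying the 3.1 channel, read kinetically for 2 min upon stimulation; values are rate constants scaled to DMSO control wells.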
# MBNL1-CUG inh – blocks human MBNL1 binding to CUG repeat RNA. Q9NR56. TR-FRET MBNL1-His/biotin-(CUG)12 binding, 665/545 ratio. Potency, µM (doses to about 57.5 µM), actives largely listed as inhibitors. actives 0.036% (n = 280,000). AID 2675; active means well fitted inhibition curve with a large enough effect in the signal ratio, with a control signal flat, not every such curve was filed as active; inconclusive means small, poorly fitted or top-dose-only effect, or effect the other way, or a change in a side signal; inactive means no such curve, though single readings can be large or run the other way; the % refers to the signal ratio
#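 TR-FRET readout: Ex 340 nm, 665/545 nm emission ratio, normalized to buffer-only (basal) and MBNL1-(CUG)12 controls. Complex of MBNL1-His with Biotin-(CUG)12, compounds 92 nM–58 uM, incubated 60 min at room temperature.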
# CBFb-RUNX1 inh – blocks binding between human CBF-beta and RUNX1 | Q01196+Q13951 | Potency, µM (highest dose often 59.8 µM), hits mostly inhibitors | AlphaScreen CBFb-His/RUNX1-biotin binding, biochemical | AID 1477 | 230,000 tested, under 10 active
#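 Proteins preincubated together for 20 min at RT before compound addition; 15 min later, nickel and streptavidin beads were added and left 90 min prior to AlphaScreen measurement.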
# PLK1 PBD block – inhibitors of human PLK1 polo-box domain binding | P53350 | Plk1 PBD binding of FITC phosphopeptide, fluorescence polarization | Potency, µM, most hits filed as inhibitors | actives 2.8% (n = 360,000) | AID 720504; further: series mostly up to about 57 µM; nearly all actives have a fitted effect of over 65% in size
# Hits are given with their value; - = inactive; ? = inconclusive; . = no result given; ! = a repeat was not active. Unless noted, the call rests on the fitted dose curve; in most records, active means well fitted curve in the direction sought with a large enough effect; inconclusive means small, poorly fitted or top-dose-only effect, or another doubt; inactive means no such curve, though single readings can be large; an effect the other way counts as inactive or inconclusive.
SMILES,VDR inhibitor,hERG WT inh,KCNH2 3.1 block,MBNL1-CUG inh,CBFb-RUNX1 inh,PLK1 PBD block
Nc1nonc1-n1nnc(C(=O)N/N=C/c2ccc(OCc3ccccc3)cc2)c1CN1CCCCC1,-,-,-98.1,-,.,-
COCCCNC(=O)CCc1c(C)nc2cc(-c3ccc(Cl)cc3)nn2c1C,-,.,.,.,.,.
COc1ccccc1N(CC(=O)N/N=C/c1ccc(OCC(=O)NCc2ccco2)cc1)S(=O)(=O)c1ccc(C)cc1,?,-,-,-,-,-
Cc1cc(C)nc(/N=c2/ssnc2Cl)c1,28.2µM,-,-,-,-,1.06µM
Cc1ccc([C@@H]2CC=C(C(=O)O)[C@H](c3ccc(Cl)cc3)N2S(=O)(=O)c2ccccc2C)cc1,-,-,-,.,.,21µM
CCCSc1cc(N2CCN(C)CC2)nc(-c2ccc(OC)cc2)n1,-,-,-70.6,-,-,-
O=C(Nc1ccccc1C(F)(F)F)NC1(C(=O)N2CCOCC2)CCCCC1,?,-,-,.,.,6.7µM
C/C(=N\NC(=O)c1cc(C)nc2ccccc12)c1ccco1,-,-,-,-,-,-
CCC(C)n1c(SCc2ccc(C(C)(C)C)cc2)nc2ccsc2c1=O (stereo unspecified),-,.,.,.,.,.
COc1ccc(C=C2c3ccccc3C(=O)c3ccccc32)c(OC)c1,.,.,.,-,.,.
O=C(COc1ccc2c(c1)CCC2)NCc1ccc(Cl)cc1,-,-,-,-,-,29.9µM
COc1ccc(NC(=O)CCNS(=O)(=O)c2cccc3nonc23)c(OC)c1,-,-,-,?,.,-
Cc1cnc(NC(=O)CCNC(=O)c2ccc([N+](=O)[O-])cc2)s1,-,.,-,?,-,26.7µM
O=C(CCN1CCOCC1)c1ccccc1,-,-,-,-,-,?
NNC(=O)c1[nH]c2ccc([N+](=O)[O-])cc2c1-c1ccccc1,79µM,-,-,?,.,-
CCCC(=O)N(CCN1CCOCC1)c1nc2c(C)ccc(C)c2s1,-,-,-84.8,-,.,-
COc1ccccc1N1CCN(CCn2c(=O)[nH]c3c([nH]c4ccccc43)c2=O)CC1,-,.,.,.,-,.
O=C(CNC(=O)c1ccc(Cl)cc1)OC1CCOC1=O (stereo unspecified),-,-,-,-,-,24µM
Cc1ccc(-c2cc3c(n2-c2ccc(F)cc2)CC(C)(C)CC3=O)cc1,-,.,.,.,.,.
Cc1cccc(-n2cc(CN3CCCN(C=O)CC3)c(-c3cccc(F)c3)n2)c1,-,-,-,-,-,-
O=S(=O)(Nc1nc2ccccc2nc1Nc1ccc(N2CCOCC2)cc1)c1cc(Cl)ccc1Cl,-,-,-,-,-,11.9µM
O=C(O)c1nc(NCc2ccccc2)ncc1Cl,-,.,-,-,.,-
CCOc1ccc(NC(=S)Nc2ccc3nsnc3c2)cc1,79.4µM,-,-,-,-,26.7µM
COc1cc2c(C#N)c(N3CCCC3)nc(N)c2c(N)n1,28.2µM!,-,-,?,-,-
COC(=O)CC1C(=O)NCCN1C(=S)NC(=O)c1sc2ccccc2c1Cl (stereo unspecified),-,-,-,-,-,19µM
SMILES,VDR inhibitor,hERG WT inh,KCNH2 3.1 block,MBNL1-CUG inh,CBFb-RUNX1 inh,PLK1 PBD block
CCc1ccc(-n2c(N3CCN(c4cccc(Cl)c4)CC3)nc3ccccc3c2=O)cc1,-,.,.,.,.,.
O=C(NCc1ccco1)c1cccc(NS(=O)(=O)c2cccc(F)c2)c1,-,-,-,.,-,-
COc1cccc(OC)c1C1=Nn2c(nnc2-c2ccccc2C)SC1,.,.,.,.,-,.
O=C(O)c1ccccc1C(=O)Nc1n[nH]c(=S)s1,?,-,-,-,-,26.7µM
Cc1ccc2cc(C(=O)O)c(C)nc2c1,-,-,-88,-,-,-
CCc1ccc[n+](-c2[nH]c(=O)sc2/C=N/NC([S-])=Nc2ccccc2)c1,?,-,-,?,-,21.2µM
Cc1ccc(-c2nnc(SCc3ccccc3F)o2)cc1,-,-,-,-,?,21.2µM
O=C(COc1ccccc1F)Nc1ccc2nc(SCC(=O)N3CCOCC3)sc2c1,-,.,.,.,.,.
N#Cc1ccc(OCC(O)CN2CCN(C(c3ccccc3)c3ccccc3)CC2)cc1 (stereo unspecified),-,-84,-100,-,.,-
